Out of some 310,000 compounds screened, about 14,000 (4.5%) showed an effect of 50% or more. The effect is printed as a negative number. Only a selection was taken, and strong results are over-represented in it overall.
These compounds were tested against human ether-à-go-go-related gene (hERG) potassium channel (human, UniProt Q12809) (assay: primary screen, population patch clamp on CHO cells stably expressing hERG; higher = less effect of the substance).
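Note: peak tail current of the secondary pulse compared with the same well before compound.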

human ether-à-go-go-related gene (hERG) potassium channel, sequence (Q12809 whole entry, looked up): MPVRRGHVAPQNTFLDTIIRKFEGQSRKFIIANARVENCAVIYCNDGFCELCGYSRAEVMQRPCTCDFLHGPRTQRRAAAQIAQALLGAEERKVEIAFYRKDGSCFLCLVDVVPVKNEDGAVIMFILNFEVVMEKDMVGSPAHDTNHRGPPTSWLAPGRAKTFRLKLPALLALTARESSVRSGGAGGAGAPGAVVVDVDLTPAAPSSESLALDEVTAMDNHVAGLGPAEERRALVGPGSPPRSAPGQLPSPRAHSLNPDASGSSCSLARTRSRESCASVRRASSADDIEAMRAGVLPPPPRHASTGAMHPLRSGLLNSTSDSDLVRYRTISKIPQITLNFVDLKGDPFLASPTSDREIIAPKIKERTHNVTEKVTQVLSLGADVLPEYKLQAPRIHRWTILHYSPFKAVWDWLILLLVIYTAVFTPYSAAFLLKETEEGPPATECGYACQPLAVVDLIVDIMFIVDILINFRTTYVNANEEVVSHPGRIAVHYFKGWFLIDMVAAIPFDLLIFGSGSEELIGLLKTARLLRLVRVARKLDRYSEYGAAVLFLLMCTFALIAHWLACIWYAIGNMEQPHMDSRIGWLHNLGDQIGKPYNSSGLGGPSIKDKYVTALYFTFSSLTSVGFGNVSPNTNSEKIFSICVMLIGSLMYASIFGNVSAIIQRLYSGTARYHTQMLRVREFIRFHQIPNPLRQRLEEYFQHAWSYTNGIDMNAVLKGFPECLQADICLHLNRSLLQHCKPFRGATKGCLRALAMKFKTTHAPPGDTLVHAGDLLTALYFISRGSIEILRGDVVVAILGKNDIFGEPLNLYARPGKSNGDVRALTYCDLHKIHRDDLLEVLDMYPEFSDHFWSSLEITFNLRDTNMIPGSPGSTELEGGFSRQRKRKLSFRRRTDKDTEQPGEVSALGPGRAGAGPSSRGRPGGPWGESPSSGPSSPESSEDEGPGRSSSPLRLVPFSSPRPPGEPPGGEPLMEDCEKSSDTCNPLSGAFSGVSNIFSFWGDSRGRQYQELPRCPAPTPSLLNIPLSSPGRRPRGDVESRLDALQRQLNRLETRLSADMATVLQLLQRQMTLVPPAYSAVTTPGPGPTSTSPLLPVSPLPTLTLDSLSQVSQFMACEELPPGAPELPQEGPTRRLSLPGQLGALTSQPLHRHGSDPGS

Row | SMILES | hERG current change (%, negative = inhibition) at 10uM
1 | COc1ccc(-n2c(CN3CCN(c4ccccn4)CC3)nc3ccc([N+](=O)[O-])cc3c2=O)c(OC)c1 | -55.5%
2 | N#Cc1ccc(-c2ccc(OCC(O)CN3CCCCC3)cc2)cc1 (centres unmarked) | -80.7%
3 | Cc1sc2ncnc(NCC(c3ccccc3)N(C)C)c2c1C (centres unmarked) | -40.1%
4 | CCN(CCCNC(=O)CN1C(=O)COc2ccccc21)c1cccc(C)c1 | -11.3%
5 | CCCn1c(=O)c(Cc2ccccc2)c(O)c2ccccc21 | 1.06%
6 | CN(C)S(=O)(=O)c1cccc(-c2nn(-c3ccccc3)cc2/C=C2\SC(=S)NC2=O)c1 | 20.1%
7 | c1ccc(-c2nnsc2Sc2ccccn2)cc1 | 3.35%
8 | CC(C)n1cnc2cc(NCc3ccccc3O)ccc21 | 3.94%
9 | COc1ccc(NC(=O)CN(C)C(=O)Cc2ccc(S(=O)(=O)N3CCOCC3)s2)cc1 | 8.92%
10 | O=C(CCc1nnc2ccc(N3CCC4(CC3)OCCO4)nn12)Nc1ccc(F)cc1 | -40.2%
11 | COCCCNC(=S)N1CCN(c2ccccc2)CC1 | 12.9%
12 | O=C(CN1CCOCC1)N1N=C(c2cccs2)CC1c1cccs1 (centres unmarked) | 18.9%
13 | CCCc1ccc(OCC(O)CN2CCN(c3ccccc3)CC2)cc1.Cl (centres unmarked) | -46.5%
14 | Cc1ccccc1C(=O)NCCN1CCOCC1.Cl | 6.78%
15 | COc1ccc(NC(=O)CSc2nc3ccccc3c(=O)n2CCCN2CCC(C)CC2)c(OC)c1 | -81.6%
16 | CCOC(=O)C1(CCCc2ccccc2)CCN(C(=O)c2cc(C)nc(C)n2)CC1 | -16.4%
17 | Cn1c(SCC(=O)N2CCCCCC2)nc2c([nH]c3ccccc32)c1=O | 6.91%
18 | COc1cccc(CN2CCN(Cc3cccc(Oc4ccccc4)c3)CC2)c1OC.O=C(O)C(=O)O | -21.7%
19 | Cc1cccc(NC(=O)Cn2cnc3c(oc4ccccc43)c2=O)c1 | 12.5%

Row | SMILES | hERG current change (%, negative = inhibition) at 10uM
20 | CC(/C=N/Nc1nnc(C)c(=O)[nH]1)=C\c1ccccc1 | -10.5%
21 | O=C(C1=C[C@H](c2coc3ccccc3c2=O)C[C@H](OCc2ccc(CO)cc2)O1)N1CCN(Cc2ccc3c(c2)OCO3)CC1 | -57.2%
22 | COc1ccc(-c2cc(C(=O)O)nc3ccc4ccccc4c23)cc1OC | 12.6%
23 | S=C(NC1CCCC1)N1CCN(c2ncccn2)CC1 | -19.3%
24 | Cc1ccc(C(=O)N/C(=C/c2ccco2)C(=O)NCc2ccco2)cc1 | -12%
25 | C=CC(C)(C)c1[nH]cnc1/C=C1\NC(=O)C(C(C)C)NC1=O (centres unmarked) | 3.54%
26 | CCCOC(=O)c1ccc(NC(=O)CC(C)(C)C)cc1 | -11.1%
27 | CCN(CC)c1ccc(N=Cc2c(O)[nH]c(=O)[nH]c2=O)cc1 | -1.25%
28 | COC(=O)Cn1c(=NC(=O)CCS(=O)(=O)c2ccccc2)sc2c(OC)ccc(OC)c21 | 6.2%
29 | CC(C)CC(COCc1cccc(C(F)(F)F)c1)N1CCN(C(=O)c2cccc(C(F)(F)F)c2)CCC1=O (centres unmarked) | -12%
30 | COc1ccc([N+](=O)[O-])cc1NS(=O)(=O)c1ccccc1 | 8.94%
31 | Cc1ccc(C)c2sc(NC(=O)c3nc4ccccc4s3)nc12 | 2.76%
32 | C=CCn1c(SCn2nnc3ccccc3c2=O)nnc1-c1ccc(F)cc1 | -28.9%
33 | O=C(CN1CCCCC1)Nc1ccc(N2CCCCCC2)cc1.O=C(O)C(=O)O | -88.7%
34 | COc1ccc(NC(=S)N(CCO)Cc2cc3c(C)cc(C)cc3[nH]c2=O)cc1 | -48.8%
35 | CCN(CC)c1ccc(/C=N/NC(=O)CNC(=O)c2ccc3c(c2)OCCO3)cc1 | -5.14%
36 | COc1ccc2oc(C(=O)NCc3cc(OC)c(OC)cc3OC)c(C)c2c1 | 0.174%
37 | COC(=O)[C@@]1(Cc2ccc(OC)cc2)[C@H]2c3cc(C(=O)N(C)C)n(CCSCCO)c3C[C@H]2CN1C(=O)c1ccccc1 | -18.4%
38 | CN(CC(O)COc1c(F)cc(Br)cc1F)C1CCCCC1.Cl (centres unmarked) | -65.9%

Row | SMILES | hERG current change (%, negative = inhibition) at 10uM
39 | CC(=O)n1cc([C@@H]2C=C(C(=O)NCc3ccccc3)O[C@H](OCCCCO)C2)c2ccccc21 | -78.3%
40 | O=C(Cc1ccccc1[N+](=O)[O-])OCC(=O)N1CCN(c2ccccc2)CC1 | -6.16%
41 | CCOc1ccc(OCCCC(=O)N(CC)CC(=O)Nc2c(F)cccc2F)cc1 | -5.99%
42 | CCN(CC)C(=O)CSc1nc2ccccc2c(=O)n1CC | -1.18%
43 | CNC(=O)c1[nH]cnc1C(=O)NCC(=O)OCc1ccccc1 | 13.9%
44 | O=C(COc1ccccc1[N+](=O)[O-])N(Cc1ccco1)C1CCS(=O)(=O)C1 (centres unmarked) | -6.3%
45 | CCOC(=O)CCc1c(C(=O)OCC)[nH]c(CC)c1C(=O)OCc1ccccc1 | -17.2%
46 | COc1ccc(-n2c(CN3CCN(C)CC3)nc3ccc([N+](=O)[O-])cc3c2=O)c(OC)c1 | -38.4%
47 | Cc1cc(C)c2oc(C(=O)N3CCN(Cc4ccccc4)CC3)cc(=O)c2c1 | -42.9%
48 | COc1ccc(N2CCN(C(=O)c3ccc(C)c(NC(=O)c4ccco4)c3)CC2)cc1 | -74.8%
49 | NC(=O)COc1ccc(C23CC4CC(CC(C4)C2)C3)cc1 | 7.2%
50 | CC(=O)Nc1ccc(Sc2ncccc2C(=O)Nc2ccc(F)cc2)cn1 | 13.9%
51 | COc1ccc(/C=C/C2=CCN(Cc3ccc(OC)cc3)CC2)cc1.Cl | -72.3%
52 | CCCCn1nc(C(=O)Nc2cc(C(F)(F)F)ccc2N2CCOCC2)ccc1=O | -83.7%
53 | COc1ccc(NC(=O)c2cc3ccc(O)cc3o/c2=N\O)cc1 | 2.99%
54 | COc1ccc(CNC(=O)C2(CC3CC(c4ccccc4)=NO3)CCN(C(=O)CCCCCBr)CC2)cc1 (centres unmarked) | -76.9%
55 | CC(C)(C)c1csc(NC(=O)c2c(F)c(F)c(F)c(F)c2F)n1 | -63.9%
56 | O=C1c2ccccc2C(=O)N1COc1ccc(S(=O)(=O)N2CCOCC2)cc1[N+](=O)[O-] | -22.8%
